Here are results for 16 molecules from PubChem BioAssay AID743060 (The Scripps Research Institute Molecular Screening Center, 2013).

In general, inhibition refers to the drop in the measured response relative to a control, in per cent.

The nature of the assay: inhibitors of T. brucei MetRS aminoacylation, late-stage follow-up, biochemical, radioactivity, round 1 (AID 743060). Conditions: purified enzyme, radiolabel aminoacylation, scintillation, 2 h; at 10 µM; stronger effect = higher value.
As to `O=C(Cn1cc(C(=O)C2CC2)c2ccccc21)Nc1cccc(C(F)(F)F)c1`, the inhibition was determined as 31.3%. As for `COc1ccc(CCN(C(=O)c2cccc(F)c2)C2CC(=O)N(c3ccc(Br)cc3)C2=O)cc1` (stereo unspecified), the inhibition is -7.62%.

With `C[C@H](O)[C@@H]1C(=O)N2CCc3c([nH]c4ccccc34)[C@@H]2C[C@@H]1N(C)Cc1ccc2c(c1)OCO2`, the inhibition was 80.4%. Regarding `O=C(NCc1nc2ccccc2[nH]1)C1=C[C@@H](c2ccc(Br)cc2)C[C@@H](OCc2ccc(CO)cc2)O1`, the inhibition was 97.6%. The value for `CC(CC(=O)Nc1cccc(Br)c1)=NNC(=O)c1ccc(O)cc1O` was 90.5%.

Turning to `O=C(NNC(=O)c1cc(-c2ccc(Cl)c(Cl)c2)nc2ccccc12)Nc1ccccc1`, the inhibition came to 85.5%. The value for `CCN(CC)C(=O)C(=O)c1cn(CC(=O)Nc2ccccc2OC)c2ccccc12` was -11.4%. Consider `Cc1ccc(C(=O)NCCc2nc3ccccc3[nH]2)cc1C`, for which the inhibition was -3.55%. As to `CNC(=S)N(CCc1ccccc1)C1CC(=O)N(c2ccc(Br)cc2)C1=O` (stereo unspecified), the inhibition came to 99.7%. As for `Cc1cccc(NC(=O)C2CC(=O)n3c(nc4ccccc43)N2)c1` (stereo unspecified), the inhibition was found to be 8.95%. For `COc1ccc(CCN(C(=S)Nc2ccccc2)C2CC(=O)N(c3ccc(Cl)cc3)C2=O)cc1` (stereo unspecified), the inhibition turned out to be 99.4%. The value for `O=C(NCc1nc2ccccc2[nH]1)C1=C[C@H](c2ccc(Br)cc2)C[C@H](OCCCCO)O1` was 94.3%; that for `O=C(NCCc1nc2ccccc2[nH]1)c1c(F)cccc1F` was 1.38%. Take `Clc1ccc(OCCSCc2nc3ccccc3[nH]2)cc1`: the inhibition came to 44.8%. Turning to `Cc1cccc2[nH]c(CCN(C)C(=O)c3cccc(C4CCNC4)c3)nc12` (stereo unspecified), the inhibition is -14.3%. To `Clc1ccc(-c2nnc(SCc3nc4ccccc4[nH]3)o2)c(Cl)c1` belongs 97%.
